# HCV inhibitor – blocks hepatitis C virus; Potency, µM (top dose mostly 41.8 µM), for the others: top-dose activity change, negative = inhibition, most hits filed as inhibitors; AID 651820; Huh7.5.1 HCVcc-Cre infection, luciferase reporter, 44 h; 3.4% of 340,000 active; note: potency is the fitted concentration of half-maximal effect; % is set by controls: 0 for no effect and ±100 for the full control effect
#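 After 44 h co-culture of compound, cells and HCVcc-Cre (~0.5 moi), substrate is added for 15 min at room temperature and luciferase measured over 15 sec. Cells were seeded at 1,000/well and pre-cultured 4 h.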
# Shiga toxin inh – blocks Shiga toxin action in Vero cells; Vero cells, Shiga toxin protein synthesis inhibition reporter; inhibition, % at 38.7 µM; 9.2% of 290,000 active; AID 2315; in the data active = inhibition mostly above about 28%, no sharp cut-off; inactive = mostly below about 43%; note: 0% is about no effect
# Pf growth 96h – P. falciparum growth inhibition at 96 hours; P. falciparum luciferase reporter growth, 96 h; Potency, µM (doses to about 28.7 µM), inactives show at the highest dose activity change, negative = inhibition, usual class: inhibitors; 6.9% of 320,000 active; AID 504834; note: potency is the fitted concentration of half-maximal effect; % is set by controls: 0 for no effect and ±100 for the full control effect
#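 Two parasite generations (96 h, 37 C, 5% CO2) of compound exposure in infected erythrocytes (0.05% parasitemia, 2% hematocrit). Luciferase-reporter P. falciparum; decreased luminescence indicates inhibited growth, aimed at apicoplast-acting delayed death.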
# Pf growth 48h – inhibits P. falciparum growth in the first generation, 48 h | 5.9% of 310,000 active | AID 504832 | Potency, µM (series often up to 28.7 µM), for the others: at the top dose activity change, negative = inhibition, actives largely listed as inhibitors | P. falciparum luciferase growth in erythrocytes, 48 h; note: potency is the fitted concentration of half-maximal effect; % is set by controls: 0 for no effect and ±100 for the full control effect
#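 Firefly luciferase activity from engineered P. falciparum reports growth; inhibitors lower the luminescent signal. Cultures contained 2% hematocrit erythrocytes at 0.1% final parasitemia.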
# HCMV inh – blocks human cytomegalovirus replication. HFF cells, HCMV-luciferase reporter, 72 h; active compounds read low. activity change, negative = inhibition, % at 57.5 µM. 4.5% of 410,000 active; in the data active = activity change below about -60%; inconclusive = no clear call, values can overlap the other calls; inactive = above about -39%; note: % is set by controls: 0 for no effect and ±100 for the full control effect
#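 Luciferase read-out from HCMV-luciferase-infected HFFs (MOI 1 PFU/cell) 72 h post infection at 37C; compounds added after 16 h cell attachment; activity normalized between buffer-only basal and Salinomycin (10uM) inhibitor controls.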
# Cycloheximide cs – counter-screen for Shiga toxin inhibitors: cycloheximide protein synthesis inhibition; cell reporter, cycloheximide protein synthesis inhibition counterscreen; max response, %; 12% of 300,000 active; AID 2314; in the data active = max response mostly above about 13%, no sharp cut-off; inactive = mostly below about 14%; note: read at 38.3 µM for the half of the compounds with a filed dose; 0% is about no effect
# Starred values were filed as active, the others as inactive; i = inactive; ? = inconclusive; . = not tested or not shown. In the library only some 21% were active in any assay of this set; here they are far more common. Unless noted, calls come from the whole dose curve; as a rule, active = well fitted inhibition curve with a large enough effect; inconclusive = small, poorly fitted or top-dose-only effect, or another doubt; inactive = no such curve, though single readings can be large or run the other way.
SMILES,HCV inhibitor,Shiga toxin inh,Pf growth 96h,Pf growth 48h,HCMV inh,Cycloheximide cs
c1csc(-c2nc3nc4ccccc4nc3n2Cc2ccc3c(c2)OCO3)c1,-22%,33*,17%,?,-24,12*
Cc1noc(NS(=O)(=O)c2ccc(N/C=C\C(=O)c3ccccc3)cc2)c1C,19%,118*,?,32%,13,46*
CCOC(=O)N1CCC(NC(=O)c2ccc3c(c2)N(Cc2ccc(Cl)cc2)C(=O)c2ccccc2S3=O)CC1 (stereo unspecified),.,.,.,.,-82*,.
CN(CCc1ccccn1)C(=O)Nc1ccc(C(C)(C)C)cc1,?,26,35%,3%,8,20*
C/C(=N\Nc1ccc(Cl)c(C(=O)O)c1)c1ccc(N2CCOCC2)cc1,-8%,156*,2%,38%,-7,118*
O=C(Nc1ccc(Oc2ncccn2)cc1)c1ccco1,7%,43,21%,40%,48,13
O=C(NC(=S)Nc1cccc2ncccc12)c1ccccc1,-24%,97,?,i,-23,30
Cc1cc(C(=O)OCC(=O)Nc2cccnc2Cl)c2ccccc2n1,6%,-12,21%,4%,-32,7
CC(Oc1ccccc1)C(=O)Nc1ccccc1C(=O)OCc1cc(=O)n2nc(C(C)C)sc2n1 (stereo unspecified),.,.,.,.,-36,.
CCOC(=O)c1c(C)[nH]c(C)c1S(=O)(=O)N1CCCC(C(=O)NCc2ccc(Cl)cc2)C1 (stereo unspecified),.,.,.,.,-9,.
O=C(Nc1nc(-c2cccs2)cs1)c1ccc(Cl)s1,?,39*,?,20%,-37,42*
COc1ccc(C2CC(c3ccccc3)=NN2C(=S)Nc2ccccc2)cc1 (stereo unspecified),-23%,-9,?,?,-22,10
COc1ccc(CN(C)C(=O)C(Cc2ccccc2)NC(=O)c2ccccc2)c(OC)c1 (stereo unspecified),?,.,?,10µM*,-18,.
Cc1onc(-c2ccc3c(c2)OCO3)c1-c1ccc2[nH]ccc2c1,?,22*,?,-26%,?,3
CC(C)c1nnc(NC(=O)c2nc(S(=O)(=O)Cc3ccccc3)ncc2Cl)s1,?,75*,29%,-11%,-110*,67*
O=C(CC(c1cccs1)N1Cc2ccccc2C1=O)Nc1ccccc1 (stereo unspecified),.,.,.,.,-7,.
CC(=O)O[C@@]12CO[C@@H]1C[C@H](O)[C@@]1(C)C(=O)[C@H](O)C3=C(C)[C@@H](OC(=O)[C@H](O)[C@@H](NC(=O)OC(C)(C)C)c4ccccc4)C[C@](O)([C@@H](OC(=O)c4ccccc4)[C@H]21)C3(C)C,.,-6,.,.,.,-9
CCc1noc(C)c1C(=O)N1CCN(S(=O)(=O)c2ccccc2C(F)(F)F)CC1,0%,.,-24%,?,-5,.
Cc1oc(C(=O)O)cc1COc1ccc2c(C)cc(=O)oc2c1,-13%,-5,2.1µM*,3%,-16,-1
CC(C)Nc1nc(NC(C)C)nc(N(C)n2cnnc2)n1,3%,-1,-23%,12%,36,-3
CCOC(=O)c1cc(-c2ccccc2)n(CCC(=O)NC(C)CC)c1C (stereo unspecified),?,-11,4.1µM*,?,-22,-2
Cc1cc(C)c(OCC(=O)Nc2nc3ccccc3[nH]2)c(C)c1,6%,13,-17%,-10%,20,11
CSc1ccc(C2=C/C(=C3/SC(=S)NC3=O)c3ccccc3O2)cc1,13%,.,.,.,-30,.
CCC(C(=O)Nc1cccc(OC)c1)n1nc(C)c2c(C)n(-c3ccccc3)nc2c1=O (stereo unspecified),-10%,-3,38%,?,2,-10
CCc1nnc(NC(=O)c2ccncc2)s1,-8%,12,38%,36%,10,-4
SMILES,HCV inhibitor,Shiga toxin inh,Pf growth 96h,Pf growth 48h,HCMV inh,Cycloheximide cs
O=c1ccc(-c2ccc(S(=O)(=O)NCC3CCN(Cc4ccccc4F)CC3)s2)n[nH]1,-13%,-9,2.9µM*,?,-34,-2
S=c1[nH]nc(C2CCCCC2)o1,13%,0,8%,7%,-14,6
CCNc1nc2cccnc2s1,4%,38,41%,36%,63,26*
CC(C)(C)n1ncc2c(=O)n(Cc3ccc(Cl)c(Cl)c3)cnc21,13%,22,?,20%,16,8
COc1cccc(C(=O)N2CCN(Cc3ccccn3)CC2)c1,14%,-4,1%,.,-31,6
COc1ccc(OC)c(N=c2ssnc2Cl)c1,-20%,-4,1.7µM*,22%,-13,-2
Cc1ccc(NC(=S)N(CCN(C)C)Cc2cc3cc(C)ccc3[nH]c2=O)cc1,?,14,?,?,?,-2
